Results filed as inconclusive are left out. The source made the active and inactive calls. Calls follow the shape of the dose curve; as a rule, active = well fitted curve in the direction sought with a large enough effect in the repeat runs; inconclusive = weak or mixed curves; inactive = no such curve, though single readings can be large; an effect the other way counts as inactive or inconclusive.
Assays:
[1] = A CellTox Green Cytotoxicity Assay to monitor cytotoxicity in HEK293 cells - 24 hour (AID 1224875); also: series mostly up to about 77 µM; nearly all actives have a fitted effect of over 45% in size
In short: (§1)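 Tox21 screen in HEK293: membrane-impermeant cyanine dye fluoresces on binding dead-cell DNA; compound pinned 5 h post-seeding, plates held at 37 C, signal read repeatedly through 40 h.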

[2] = A CellTox Green Cytotoxicity Assay to monitor cytotoxicity in HepG2 cells - 16 hour (AID 1224876); also: nearly all actives have a fitted effect of over 45% in size
In short: (§2)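 Measurements at 0, 8, 16, 24, 32 and 40 h of treatment captured CellTox Green fluorescence in HepG2 cells that had been co-plated with reagent and preincubated 5 h at 37 C/5% CO2.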

[3] = qHTS RealTime-Glo MT Cell Viability Assay in HepG2 cells - 32 hour (AID 1224877); also: nearly all actives have a fitted effect of over 55% in size
In short: (§3)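 qHTS, HepG2, 600 cells/well, RealTime-Glo (NanoLuc + prosubstrate) added with cells; 5 h preincubation; DMSO compound addition; 37 C; luminescence at 0/8/16/24/32/40 h.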

[4] = A CellTox Green Cytotoxicity Assay to monitor cytotoxicity in HepG2 cells - 24 hour (AID 1224878); also: nearly all actives have a fitted effect of over 45% in size; also: potency is read from the fitted curve at half-maximal effect
In short: as §2

[5] = A CellTox Green Cytotoxicity Assay to monitor cytotoxicity in HEK293 cells - 32 hour (AID 1224881); also: nearly all actives have a fitted effect of over 40% in size; also: potency is read from the fitted curve at half-maximal effect
In short: as §1

[6] = A CellTox Green Cytotoxicity Assay to monitor cytotoxicity in HepG2 cells - 0 hour (AID 1224882); also: nearly all actives have a fitted effect of over 35% in size
In short: as §2

[7] = A CellTox Green Cytotoxicity Assay to monitor cytotoxicity in HEK293 cells - 8 hour (AID 1224884); also: nearly all actives have a fitted effect of over 35% in size
In short: as §1

[8] = qHTS RealTime-Glo MT Cell Viability Assay in HepG2 cells - 16 hour (AID 1224885); also: nearly all actives have a fitted effect of over 50% in size
In short: as §3

[9] = A CellTox Green Cytotoxicity Assay to monitor cytotoxicity in HEK293 cells - 16 hour (AID 1224888); also: nearly all actives have a fitted effect of over 35% in size
In short: as §1

[10] = qHTS RealTime-Glo MT Cell Viability Assay in HepG2 cells - 0 hour (AID 1224889); also: nearly all actives have a fitted effect of over 50% in size
In short: as §3

[11] = A CellTox Green Cytotoxicity Assay to monitor cytotoxicity in HepG2 cells - 8 hour (AID 1224890); also: nearly all actives have a fitted effect of over 45% in size
In short: as §2

[12] = qHTS assay to identify small molecule antagonists of the estrogen receptor alpha (ER-alpha) signaling pathway using the BG1 cell line in the presence of 0.1 nM 17-beta-estradiol - cell viability counter screen (AID 1259241); also: nearly all actives have a fitted effect of over 40% in size
In short: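 Cells were plated and left 24 hr, compounds in DMSO were pinned in, 17beta-estradiol was added to 0.1 nM final, and after 22 hr CellTiter-Fluor reagent was added for 30 min before fluorescence was read.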

[13] = qHTS RealTime-Glo MT Cell Viability Assay in HepG2 cells - 8 hour (AID 1224873); also: nearly all actives have a fitted effect of over 55% in size
In short: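 Real-time viability: cells seeded at 600 per well together with NanoLuc and cell-permeant prosubstrate, compounds added after 5 h incubation. Luminescence tracked at 0, 8, 16, 24, 32 and 40 h of exposure.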

[14] = qHTS RealTime-Glo MT Cell Viability Assay in HEK293 cells - 40 hour (AID 1224874); settings: RealTime-Glo luminescence; max response: stronger effect = lower value; also: nearly all actives have a fitted effect of over 50% in size; also: potency is read from the fitted curve at half-maximal effect
In short: (§4)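 HEK293 + NanoLuc + prosubstrate, 600 cells/well; 5 h, 37 C/5% CO2; compound 23 nL in DMSO by pintool; 37 C; luminescence read at 0, 8, 16, 24, 32 and 40 h time points.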

[15] = A CellTox Green Cytotoxicity Assay to monitor cytotoxicity in HepG2 cells - 40 hour (AID 1224879); also: nearly all actives have a fitted effect of over 40% in size; also: potency is read from the fitted curve at half-maximal effect
In short: as §2

[16] = qHTS RealTime-Glo MT Cell Viability Assay in HEK293 cells - 0 hour (AID 1224880)
In short: as §4

[17] = A CellTox Green Cytotoxicity Assay to monitor cytotoxicity in HepG2 cells - 32 hour (AID 1224883); also: nearly all actives have a fitted effect of over 50% in size; also: potency is read from the fitted curve at half-maximal effect
In short: as §2

[18] = qHTS RealTime-Glo MT Cell Viability Assay in HEK293 cells - 8 hour (AID 1224887)
In short: as §4

[19] = qHTS RealTime-Glo MT Cell Viability Assay in HEK293 cells - 16 hour (AID 1224872)
In short: (§5)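 Assay medium contained NanoLuc luciferase plus cell-permeant prosubstrate, added with HEK293 cells at 600 cells/well. After 5 h at 37 C/5% CO2 compounds were added; plates stayed at 37 C for 40 h with serial luminescence reads.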

[20] = qHTS RealTime-Glo MT Cell Viability Assay in HEK293 cells - 24 hour (AID 1224886); also: nearly all actives have a fitted effect of over 50% in size; also: potency is read from the fitted curve at half-maximal effect
In short: as §5
% is scaled to controls: 0 for no effect and ±100 for the full control effect.

c1ccc(C(O[C@@H]2CCCN(CCc3ccc4c(c3)OCO4)C2)c2ccccc2)cc1
inactive: Potency [1] | Potency [2] | Potency [3] | Potency [4] | Potency [5] | Potency [6] | Potency [7] | Potency [8] | Potency [9] | Potency [10] | Potency [11] | Potency [12]

CCCCCc1ccc(Cl)cc1
active: Potency [14] 15.5 µM
inactive: Potency [13] | Potency [2] | Potency [3] | Potency [4] | Potency [15] | Potency [16] | Potency [5] | Potency [6] | Potency [17] | Potency [7] | Potency [8] | Potency [18] | Potency [9] | Potency [10] | Potency [11] | Potency [12]

Oc1cc(Cl)cc(Cl)c1Cl
active: Potency [5] 50.2 µM
inactive: Potency [13] | Potency [2] | Potency [3] | Potency [4] | Potency [15] | Potency [16] | Potency [6] | Potency [17] | Potency [8] | Potency [10] | Potency [11] | Potency [12]

CC(C)=CCNc1ncnc2c1ncn2[C@@H]1O[C@H](CO)[C@@H](O)[C@H]1O
inactive: Potency [19] | Potency [16] | Potency [7] | Potency [8] | Potency [20] | Potency [18] | Potency [12]

CCn1c2ccccc2c2cc([N+](=O)[O-])ccc21
inactive: max response [14] -23.8% | Potency [1] | Potency [2] | Potency [3] | Potency [4] | Potency [15] | Potency [16] | Potency [5] | Potency [6] | Potency [17] | Potency [7] | Potency [10] | Potency [11] | Potency [12]

CN1CCN(Cc2cc(-c3ccc4[nH]c(=O)oc4c3)co2)[C@@H](c2ccc(F)cc2)C1
active: Potency [14] 26.5 µM | Potency [4] 42 µM | Potency [15] 42 µM | Potency [17] 42 µM | Potency [20] 26.5 µM
inactive: Potency [13] | Potency [1] | Potency [16] | Potency [5] | Potency [6] | Potency [9] | Potency [10] | Potency [11]

CCC(=O)C(=O)CC
inactive: Potency [13] | Potency [1] | Potency [2] | Potency [3] | Potency [4] | Potency [15] | Potency [16] | Potency [5] | Potency [6] | Potency [17] | Potency [7] | Potency [8] | Potency [18] | Potency [11]

Source: PubChem BioAssay (Tox21)
